Source: PubChem BioAssay
Active and inactive are the calls of the source.

Tests used:
[1] = system: PRMT1 (protein arginine N-methyltransferase 1); test: small molecules binding arginine methyltransferase PRMT1 – biochemical, small-molecule microarray, 635 nm fluorescence, primary screen (AID 1088); settings: higher = more signal;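 also: binding of Prmt1 protein to compounds spotted on small-molecule microarray slides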
[2] = growth effects on S. cerevisiae YJM789 – YJM789 clinical isolate, OD600, 24 h, basal, primary screen (AID 1089); settings: higher = more signal, called active from +8 up or from −8 down;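 also: growth of clinical yeast isolate S. cerevisiae YJM 789 seeded 1000 cells per well; test concentration not given here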
[3] = S. pombe growth modifiers, basal conditions – strain 972, OD600, 24 h, no modulator, primary screen (AID 1090);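 also: basal condition with compound alone and no growth modifier present; test concentration not given here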; settings: S. pombe 972 growth, higher = more signal, called active from +8 up or from −8 down
[4] = budding yeast growth modifiers under rapamycin – strain BY4716, OD600, 96 h, primary screen (AID 1091); also: test concentration not given here; settings: S. cerevisiae BY4716 + rapamycin, higher = more signal, called active from +8 up or from −8 down
[5] = target: Torsin-1A-interacting protein 2 (Homo sapiens) (UniProt Q8NFQ8); test: small molecules binding lysate-expressed LULL1 – cell lysate, human LULL1 lysate, 635/667 nm fluorescence, primary screen (AID 1092); settings: small-molecule microarray, hLULL1 lysate binding, 635 nm fluorescence; higher = more signal;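 also: probe is lysate of COS7 cells overexpressing human LULL1; score merges per-feature 667 nm fluorescence with signal-to-noise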
[6] = optical density change of DRC41 E. coli – strain DRC41, OD650, 24 h, E. coli filamentation project, primary screen (AID 1093);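 also: MC1000 strain lacking acrAB efflux and sulA so SOS filamentation is blocked; test concentration not given here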; settings: E. coli DRC41 growth, higher = more signal, called active from +8 up or from −8 down
[7] = probe aLefty2 binding to arrayed compounds – biochemical, biotinylated probe, 635/667 nm fluorescence, primary screen (AID 1094); settings: small-molecule microarray, higher = more signal;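 also: score merges spot fluorescence near 667 nm with spot signal-to-noise ratio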
[8] = system: Noggin (protein binding on small-molecule microarray); test: small molecules binding Noggin protein – biochemical, 635/667 nm fluorescence, primary screen (AID 1095); settings: 635 nm fluorescence, higher = more signal;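 also: score merges 667 nm feature fluorescence with signal to noise over triplicate slides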
[9] = target: Neurogenic locus notch homolog protein 3 (Homo sapiens) (UniProt Q9UM47); test: small molecules binding NOTCH3 protein – biochemical, 635/667 nm fluorescence, primary screen (AID 1096); settings: small-molecule microarray, 635 nm fluorescence, higher = more signal
[10] = probe aEGFR binding to arrayed compounds – biochemical, biotinylated probe, 635/667 nm fluorescence, primary screen (AID 1097); settings: small-molecule microarray, higher = more signal;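 also: probe is a biotinylated anti-EGFR antibody binding compounds printed on slides; score combines fluorescence near 667 nm and signal to noise of each spot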
[11] = system: Plasmodium falciparum Sir2 (PF13_0152, Sir2A); test: Plasmodium falciparum Sir2A binding compounds – biochemical, small-molecule microarray, 635 nm fluorescence, primary screen (AID 1098); settings: fluorescence 635 nm, higher = more signal;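 also: score merges spot fluorescence intensity with its signal-to-noise ratio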
[12] = probe aDKK1 binding to arrayed compounds – biochemical, biotinylated probe, 635/667 nm fluorescence, primary screen (AID 1099); settings: small-molecule microarray, higher = more signal;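 also: score merges 667nm spot fluorescence with signal to noise across triplicate slides; reference of the scale not given here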
[13] = probe aCHRDL2 binding to arrayed compounds – biochemical, biotinylated probe, 635/667 nm fluorescence, primary screen (AID 1100); settings: small-molecule microarray, higher = more signal
[14] = change in splice reporter luminescence, either direction, cell-based, HEK293, spliceosome inhibition project, primary screen (AID 1101); settings: HEK293 splicing luciferase reporter, 24 h, higher = more signal, called active from +8 up or from −8 down;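 also: HEK293 cells carrying a splicing-competent luciferase reporter gene; test concentration not given here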
[15] = target: Fibroblast growth factor 10 (Homo sapiens) (UniProt O15520); test: compounds binding fibroblast growth factor 10 – biochemical, small-molecule microarray, 635 nm fluorescence, primary screen (AID 1102); settings: FGF10 binding, fluorescence 635 nm, higher = more signal
[16] = system: glycogen synthase kinase-3 (GSK3A per assay name; protocol says GSK3B); test: compounds binding glycogen synthase kinase-3 – biochemical, small-molecule microarray, 635 nm fluorescence, GSK3A, primary screen (AID 1103); settings: fluorescence 635 nm, higher = more signal; also: the record names both GSK3A and GSK3B
[17] = target: Epidermal growth factor receptor (Homo sapiens) (UniProt P00533); test: compounds binding epidermal growth factor receptor – biochemical, small-molecule microarray, 635 nm fluorescence, primary screen (AID 1104); settings: EGFR binding, higher = more signal;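 also: score merges 667 nm emission intensity with spot signal to noise over triplicate slides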
[18] = target: Follistatin-related protein 3 (Homo sapiens) (UniProt O95633); test: compounds binding follistatin-related protein 3 – biochemical, small-molecule microarray, 635 nm fluorescence, primary screen (AID 1105); settings: FSTL3 binding, higher = more signal;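 also: score merges emission near 667 nm and signal to noise per printed spot across three slides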
[19] = target: Dickkopf-related protein 1 (Homo sapiens) (UniProt O94907); test: small molecules binding DKK1 protein – biochemical, small-molecule microarray, 635 nm fluorescence scan, primary screen (AID 1106); settings: higher = more signal;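 also: score merges emission near 667 nm with signal to noise over three replicate slides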
[20] = system: Inhibin beta A chain (activin A); test: small molecules binding activin A – biochemical, small-molecule microarray, 635 nm fluorescence scan, primary screen (AID 1107); settings: INHBA, higher = more signal;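 also: mouse activin A protein probed at 4.33 µg/mL on printed slides; score merges bound-protein fluorescence near 667 nm with spot signal-to-noise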

Chain of Fibroblast growth factor 10 (Homo sapiens) (O15520 whole entry, looked up): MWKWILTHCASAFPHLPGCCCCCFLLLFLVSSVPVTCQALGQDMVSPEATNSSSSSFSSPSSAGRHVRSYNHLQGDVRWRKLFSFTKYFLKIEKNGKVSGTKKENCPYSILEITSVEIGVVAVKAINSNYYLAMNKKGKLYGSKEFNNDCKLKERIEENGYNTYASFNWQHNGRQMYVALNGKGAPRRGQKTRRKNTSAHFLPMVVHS
Chain of Dickkopf-related protein 1 (Homo sapiens) (O94907 whole entry, looked up): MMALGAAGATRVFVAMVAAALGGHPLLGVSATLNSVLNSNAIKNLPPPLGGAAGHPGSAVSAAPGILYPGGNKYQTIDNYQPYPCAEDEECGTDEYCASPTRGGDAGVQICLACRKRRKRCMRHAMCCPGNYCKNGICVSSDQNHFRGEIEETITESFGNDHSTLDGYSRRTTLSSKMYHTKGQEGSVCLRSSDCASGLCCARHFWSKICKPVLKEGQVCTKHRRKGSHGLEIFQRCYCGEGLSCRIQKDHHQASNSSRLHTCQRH
Chain of Neurogenic locus notch homolog protein 3 (Homo sapiens) (Q9UM47 whole entry, looked up): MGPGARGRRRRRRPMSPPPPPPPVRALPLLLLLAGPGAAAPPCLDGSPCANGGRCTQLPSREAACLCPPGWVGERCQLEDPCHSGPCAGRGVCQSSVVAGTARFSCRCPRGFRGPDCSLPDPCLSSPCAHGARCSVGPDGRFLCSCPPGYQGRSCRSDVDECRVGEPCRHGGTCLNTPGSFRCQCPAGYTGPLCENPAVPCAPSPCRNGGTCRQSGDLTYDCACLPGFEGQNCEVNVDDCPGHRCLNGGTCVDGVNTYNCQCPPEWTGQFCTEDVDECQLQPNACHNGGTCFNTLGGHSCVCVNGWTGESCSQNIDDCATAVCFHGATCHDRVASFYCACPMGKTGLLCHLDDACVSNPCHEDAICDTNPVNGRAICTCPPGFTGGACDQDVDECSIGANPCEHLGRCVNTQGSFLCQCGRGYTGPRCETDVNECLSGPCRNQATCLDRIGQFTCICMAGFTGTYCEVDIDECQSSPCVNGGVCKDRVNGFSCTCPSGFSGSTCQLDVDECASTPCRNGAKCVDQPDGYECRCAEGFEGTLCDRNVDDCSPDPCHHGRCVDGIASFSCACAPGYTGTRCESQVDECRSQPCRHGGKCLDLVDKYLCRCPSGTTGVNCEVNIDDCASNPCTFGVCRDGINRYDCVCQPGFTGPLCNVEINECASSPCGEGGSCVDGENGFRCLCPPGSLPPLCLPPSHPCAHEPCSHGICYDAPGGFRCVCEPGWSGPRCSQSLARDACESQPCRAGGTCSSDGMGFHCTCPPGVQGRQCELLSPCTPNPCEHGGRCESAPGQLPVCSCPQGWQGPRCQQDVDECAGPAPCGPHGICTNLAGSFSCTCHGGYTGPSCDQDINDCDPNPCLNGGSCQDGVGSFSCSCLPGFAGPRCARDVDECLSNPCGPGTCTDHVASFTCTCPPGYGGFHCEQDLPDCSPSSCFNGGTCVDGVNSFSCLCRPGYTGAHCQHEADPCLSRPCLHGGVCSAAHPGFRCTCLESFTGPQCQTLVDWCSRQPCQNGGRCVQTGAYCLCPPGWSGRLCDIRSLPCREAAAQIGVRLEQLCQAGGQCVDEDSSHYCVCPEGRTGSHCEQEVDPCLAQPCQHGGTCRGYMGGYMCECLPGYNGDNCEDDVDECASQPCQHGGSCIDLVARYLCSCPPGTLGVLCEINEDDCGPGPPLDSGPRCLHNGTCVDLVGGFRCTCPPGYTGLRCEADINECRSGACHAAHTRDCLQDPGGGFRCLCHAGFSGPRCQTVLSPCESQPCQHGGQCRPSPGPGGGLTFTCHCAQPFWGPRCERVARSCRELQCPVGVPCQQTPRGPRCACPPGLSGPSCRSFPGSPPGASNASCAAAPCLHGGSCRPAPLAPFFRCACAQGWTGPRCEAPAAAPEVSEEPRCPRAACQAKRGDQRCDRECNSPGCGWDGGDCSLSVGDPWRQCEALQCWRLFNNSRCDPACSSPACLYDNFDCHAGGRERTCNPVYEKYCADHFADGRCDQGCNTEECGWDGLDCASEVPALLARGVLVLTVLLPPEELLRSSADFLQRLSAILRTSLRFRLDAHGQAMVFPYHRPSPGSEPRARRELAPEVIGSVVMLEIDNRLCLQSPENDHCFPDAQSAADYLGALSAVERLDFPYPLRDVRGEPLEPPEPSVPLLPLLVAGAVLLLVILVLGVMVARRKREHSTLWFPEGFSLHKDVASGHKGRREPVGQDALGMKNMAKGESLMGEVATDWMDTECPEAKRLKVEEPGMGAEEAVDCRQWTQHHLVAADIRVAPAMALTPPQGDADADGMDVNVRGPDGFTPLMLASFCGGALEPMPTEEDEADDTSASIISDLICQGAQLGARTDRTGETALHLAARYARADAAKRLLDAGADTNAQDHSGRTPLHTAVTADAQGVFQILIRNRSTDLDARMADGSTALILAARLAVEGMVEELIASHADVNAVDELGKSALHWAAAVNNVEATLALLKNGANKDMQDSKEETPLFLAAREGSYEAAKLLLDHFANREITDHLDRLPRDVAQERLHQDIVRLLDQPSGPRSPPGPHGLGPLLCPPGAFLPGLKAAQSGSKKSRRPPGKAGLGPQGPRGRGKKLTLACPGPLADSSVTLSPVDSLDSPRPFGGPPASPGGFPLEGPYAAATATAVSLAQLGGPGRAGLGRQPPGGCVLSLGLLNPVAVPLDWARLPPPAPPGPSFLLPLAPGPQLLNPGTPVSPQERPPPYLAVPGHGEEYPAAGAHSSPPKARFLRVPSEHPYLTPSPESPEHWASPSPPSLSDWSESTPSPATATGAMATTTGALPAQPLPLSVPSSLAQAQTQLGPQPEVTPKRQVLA
Chain of Follistatin-related protein 3 (Homo sapiens) (O95633 whole entry, looked up): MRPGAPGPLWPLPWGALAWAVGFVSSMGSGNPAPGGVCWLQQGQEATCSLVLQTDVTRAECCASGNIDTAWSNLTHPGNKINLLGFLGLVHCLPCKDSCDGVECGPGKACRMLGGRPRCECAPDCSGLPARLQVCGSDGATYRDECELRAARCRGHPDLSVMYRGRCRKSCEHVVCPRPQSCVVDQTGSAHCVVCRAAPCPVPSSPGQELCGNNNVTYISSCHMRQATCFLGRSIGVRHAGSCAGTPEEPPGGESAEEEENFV
Chain of Epidermal growth factor receptor (Homo sapiens) (P00533 whole entry, looked up): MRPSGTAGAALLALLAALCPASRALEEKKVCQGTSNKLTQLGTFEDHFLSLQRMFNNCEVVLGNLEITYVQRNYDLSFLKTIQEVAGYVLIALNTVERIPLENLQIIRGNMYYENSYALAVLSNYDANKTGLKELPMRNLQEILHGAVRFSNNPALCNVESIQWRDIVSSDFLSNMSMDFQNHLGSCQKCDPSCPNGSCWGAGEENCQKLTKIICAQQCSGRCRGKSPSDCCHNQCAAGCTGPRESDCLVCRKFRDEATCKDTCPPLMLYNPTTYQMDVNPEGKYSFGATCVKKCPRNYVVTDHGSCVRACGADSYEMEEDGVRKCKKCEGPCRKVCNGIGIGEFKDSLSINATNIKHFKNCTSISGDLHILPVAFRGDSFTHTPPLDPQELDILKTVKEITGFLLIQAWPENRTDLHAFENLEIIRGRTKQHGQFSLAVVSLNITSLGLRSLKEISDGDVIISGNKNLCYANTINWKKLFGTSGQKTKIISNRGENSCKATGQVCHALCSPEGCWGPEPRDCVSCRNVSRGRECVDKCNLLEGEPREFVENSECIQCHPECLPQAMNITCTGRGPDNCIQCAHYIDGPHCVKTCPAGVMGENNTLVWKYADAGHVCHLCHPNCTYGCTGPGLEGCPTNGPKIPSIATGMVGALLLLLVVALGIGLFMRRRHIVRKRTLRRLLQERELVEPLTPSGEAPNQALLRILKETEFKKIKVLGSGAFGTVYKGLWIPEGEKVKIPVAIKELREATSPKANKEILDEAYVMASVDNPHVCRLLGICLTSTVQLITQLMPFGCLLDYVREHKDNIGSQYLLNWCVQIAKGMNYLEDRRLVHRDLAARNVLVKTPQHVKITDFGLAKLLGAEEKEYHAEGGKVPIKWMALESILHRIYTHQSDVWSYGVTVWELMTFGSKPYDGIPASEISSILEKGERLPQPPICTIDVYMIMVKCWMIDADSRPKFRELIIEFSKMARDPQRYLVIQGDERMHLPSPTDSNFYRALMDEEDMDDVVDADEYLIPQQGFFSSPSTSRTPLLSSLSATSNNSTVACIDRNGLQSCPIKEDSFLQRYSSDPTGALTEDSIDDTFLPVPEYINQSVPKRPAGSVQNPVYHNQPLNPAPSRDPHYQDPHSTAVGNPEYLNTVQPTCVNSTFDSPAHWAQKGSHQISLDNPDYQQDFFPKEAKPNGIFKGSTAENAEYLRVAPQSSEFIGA
Chain of Torsin-1A-interacting protein 2 (Homo sapiens) (Q8NFQ8 whole entry, looked up): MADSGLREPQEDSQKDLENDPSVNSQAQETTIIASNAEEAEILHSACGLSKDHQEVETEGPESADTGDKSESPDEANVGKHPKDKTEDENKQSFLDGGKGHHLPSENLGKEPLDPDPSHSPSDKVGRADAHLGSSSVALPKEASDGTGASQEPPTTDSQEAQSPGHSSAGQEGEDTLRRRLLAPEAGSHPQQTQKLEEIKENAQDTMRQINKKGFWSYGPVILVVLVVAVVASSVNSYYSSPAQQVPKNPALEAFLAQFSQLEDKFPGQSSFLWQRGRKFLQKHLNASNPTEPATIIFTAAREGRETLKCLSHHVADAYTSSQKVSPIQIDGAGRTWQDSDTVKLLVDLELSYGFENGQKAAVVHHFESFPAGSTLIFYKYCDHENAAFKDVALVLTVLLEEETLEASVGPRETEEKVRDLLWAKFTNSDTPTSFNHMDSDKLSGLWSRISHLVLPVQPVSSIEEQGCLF

**Q.** Which results are given for `COC(=O)C[C@H]1O[C@@H](CCc2ccccc2)[C@@H](C)[C@@H]1[Si](C)(C)c1ccc(OC)cc1`?
**A.** composite z-score [1]: -0.604; z-score [2]: 0.425 (inactive); z-score [3]: -0.412 (inactive); z-score [4]: 0.797 (inactive); composite z-score [5]: -0.722; z-score [6]: -0.67 (inactive); composite z-score [7]: -0.253; composite z-score [8]: -0.263; composite z-score [9]: -0.311; composite z-score [10]: -0.206; composite z-score [11]: -1.04; composite z-score [12]: -0.0884; composite z-score [13]: -0.149; z-score [14]: 0.0234 (inactive); composite z-score [15]: -0.587; composite z-score [16]: -1.04; composite z-score [17]: 0.239; composite z-score [18]: -0.232; composite z-score [19]: 0.149; composite z-score [20]: 0.0026

**Q.** With `C#CCOc1ccc(C[C@@H](C(=O)OC)N(CC#C)[C@@H](/C=C/C2CC2)[C@H](O)Cc2ccccc2)cc1` as the compound, how does the composite z-score [1] read?
**A.** -0.828

**Q.** What about the z-score [2] of the same compound?
**A.** 0.591 (inactive)

**Q.** What about the z-score [3] of the same compound?
**A.** 0.027 (inactive)

**Q.** And the z-score [4]?
**A.** 1.29 (inactive)

**Q.** What about the composite z-score [5] of the same compound?
**A.** -0.361

**Q.** And the z-score [6]?
**A.** -0.914 (inactive)

**Q.** What about the composite z-score [7] of the same compound?
**A.** -0.0561

**Q.** And the composite z-score [8]?
**A.** -0.446

**Q.** And the composite z-score [9]?
**A.** -0.384

**Q.** And the composite z-score [10]?
**A.** -0.312

**Q.** And the composite z-score [11]?
**A.** -0.103

**Q.** And the composite z-score [12]?
**A.** -0.285

**Q.** And the composite z-score [13]?
**A.** 0.846

**Q.** What about the z-score [14] of the same compound?
**A.** 0.0683 (inactive)

**Q.** And the composite z-score [15]?
**A.** -0.327

**Q.** And the composite z-score [16]?
**A.** -0.829

**Q.** What about the composite z-score [17] of the same compound?
**A.** -0.92

**Q.** What about the composite z-score [18] of the same compound?
**A.** -0.806

**Q.** And the composite z-score [19]?
**A.** -0.429

**Q.** What about the composite z-score [20] of the same compound?
**A.** 0.899

**Q.** For `COc1ccc(CCNC(=O)[C@@]2(C)c3ccccc3C(=O)N(c3ccc(C)cn3)[C@H]2c2ccc(CO)cc2)cc1`, which composite z-score [1] is on record?
**A.** -0.0351

**Q.** And the z-score [2]?
**A.** -1.39 (inactive)

**Q.** And the z-score [3]?
**A.** -0.739 (inactive)

**Q.** What about the z-score [4] of the same compound?
**A.** -1.17 (inactive)

**Q.** And the composite z-score [5]?
**A.** -0.04

**Q.** And the z-score [6]?
**A.** -0.121 (inactive)

**Q.** And the composite z-score [7]?
**A.** 0.0851

**Q.** What about the composite z-score [8] of the same compound?
**A.** -0.704

**Q.** And the composite z-score [9]?
**A.** -0.736

**Q.** What about the composite z-score [10] of the same compound?
**A.** -0.247

**Q.** What about the composite z-score [11] of the same compound?
**A.** -0.697

**Q.** What about the composite z-score [12] of the same compound?
**A.** -0.0508

**Q.** And the composite z-score [13]?
**A.** 0.156

**Q.** What about the z-score [14] of the same compound?
**A.** 0.981 (inactive)

**Q.** What about the composite z-score [15] of the same compound?
**A.** -1.2

**Q.** What about the composite z-score [16] of the same compound?
**A.** -0.831

**Q.** And the composite z-score [17]?
**A.** -1.03

**Q.** What about the composite z-score [18] of the same compound?
**A.** -1.06

**Q.** And the composite z-score [19]?
**A.** -0.905

**Q.** What about the composite z-score [20] of the same compound?
**A.** 0.453

**Q.** What does the source list for `COCC(=C=CC[C@H](O)c1cccc(OCCO)c1)CCO`?
**A.** composite z-score [1]: 1.47; z-score [2]: -0.45 (inactive); z-score [3]: -0.19 (inactive); z-score [4]: -0.55 (inactive); composite z-score [5]: 2.12; z-score [6]: 0.0234 (inactive); composite z-score [7]: -0.185; composite z-score [8]: 0.69; composite z-score [9]: 0.898; composite z-score [10]: -0.112; composite z-score [11]: 0.34; composite z-score [12]: -0.0405; composite z-score [13]: -0.101; z-score [14]: 0.105 (inactive); composite z-score [15]: 0.569; composite z-score [16]: -0.218; composite z-score [17]: -0.0436; composite z-score [18]: 0.688; composite z-score [19]: 0.0241; composite z-score [20]: 0.177

**Q.** What does the source list for `C=C(CCCC)/C(=C/C[C@@H](OC(C)=O)c1cccc(OCCO)c1)c1cnc2ccccc2c1`?
**A.** composite z-score [1]: 1.29; z-score [2]: 0.0358 (inactive); z-score [3]: -0.328 (inactive); z-score [4]: 0.142 (inactive); composite z-score [5]: 0.268; z-score [6]: 1.24 (inactive); composite z-score [7]: -0.194; composite z-score [8]: 1.73; composite z-score [9]: 0.86; composite z-score [10]: -0.0828; composite z-score [11]: 0.462; composite z-score [12]: -0.14; composite z-score [13]: 0.0854; z-score [14]: 1.17 (inactive); composite z-score [15]: 1; composite z-score [16]: -0.518; composite z-score [17]: 0.12; composite z-score [18]: 1.12; composite z-score [19]: 0.312; composite z-score [20]: 1.58

**Q.** Which results are given for `CN1C(=O)C2C=CC(C(O)c3ccccc3)N(N3CCCCC3)C2C1=O` (stereo not given)?
**A.** composite z-score [1]: 0.664; z-score [2]: 0.201 (inactive); z-score [3]: 0.24 (inactive); z-score [4]: 0.404 (inactive); composite z-score [5]: 3.52; z-score [6]: -2.05 (inactive); composite z-score [7]: 0.0215; composite z-score [8]: 0.145; composite z-score [9]: 0.646; composite z-score [10]: 0.0713; composite z-score [11]: 1.75; composite z-score [12]: 0.159; composite z-score [13]: 0.846; z-score [14]: 0.651 (inactive); composite z-score [15]: 1.26; composite z-score [16]: 0.83; composite z-score [17]: -0.0247; composite z-score [18]: 0.494; composite z-score [19]: 0.0514; composite z-score [20]: 0.932
